Experimental findings from PubChem BioAssay (EPA / NIEHS) are described below.

Read-out in experiment [1]: Interleukin-6 (IL6), IL6 (gene 3569)
As to the kind of experiment: BSK_CASM3C_IL6: BioMAP Diversity Plus: CASM3C Assay for Interleukin-6 (IL6) Biomarker Activity for (AID 2283040). As to conditions: primary human coronary artery smooth muscle cells; actives raise or lower the signal.

Read-out in experiment [2]: Tissue plasminogen activator (tPA), PLAT (gene 5327)
The experiment is described as follows: BSK_BE3C_tPA: BioMAP Diversity Plus: BE3C Assay for Tissue plasminogen activator (tPA) Biomarker Activity (AID 2283041).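 For outcome: tPA level quantified by ELISA one day after compound addition.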 As to conditions: primary human bronchial epithelial cells; actives raise or lower the signal. An outline of the steps: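 Human primary bronchial epithelial cells were dosed with chemical and tPA biomarker levels measured by ELISA 24 hours later. Activity was fitted bidirectionally against DMSO as negative control and baseline.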

Read-out in experiment [3]: Interleukin-8 (IL8), CXCL8 (gene 3576)
The experiment is described as follows: BSK_CASM3C_IL8: BioMAP Diversity Plus: CASM3C Assay for Interleukin-8 (IL8) Biomarker Activity (AID 2283042).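 Note: IL-8 protein level quantified by ELISA.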 As to conditions: primary human coronary artery smooth muscle cells; actives raise or lower the signal.

Read-out in experiment [4]: Human Leukocyte Antigen - DR isotype (HLADR), HLA-DRA (gene 3122)
As to the kind of experiment: BSK_CASM3C_HLADR: BioMAP Diversity Plus: CASM3C Assay for Human Leukocyte Antigen - DR isotype (HLADR) Biomarker Activity (AID 2283043).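 Note: cell-surface HLA-DR protein level quantified by ELISA.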 As to conditions: primary human coronary artery smooth muscle cells; actives raise or lower the signal.

Read-out in experiment [5]: Macrophage colony-stimulating factor (MCSF), CSF1 (gene 1435)
The experiment is described as follows: BSK_CASM3C_MCSF: BioMAP Diversity Plus: CASM3C Assay for Macrophage colony-stimulating factor (MCSF) Biomarker Activity (AID 2283044).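 Note: M-CSF protein amount quantified by ELISA after 24 h exposure.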 As to conditions: primary human coronary artery smooth muscle cells; actives raise or lower the signal.

Read-out in experiment [6]: Low-density lipoprotein receptor (LDLR), LDLR (gene 3949)
The experiment is described as follows: BSK_CASM3C_LDLR: BioMAP Diversity Plus: CASM3C Assay for Low-density lipoprotein receptor (LDLR) Biomarker Activity (AID 2283045).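 Note: LDLR protein level on the cell surface quantified by ELISA.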 As to conditions: primary human coronary artery smooth muscle cells; actives raise or lower the signal.

Read-out in experiment [7]: Monocyte Chemoattractant Protein-1 (MCP1), CCL2 (gene 6347)
The experiment is described as follows: BSK_CASM3C_MCP1: BioMAP Diversity Plus: CASM3C Assay for Monocyte Chemoattractant Protein-1 (MCP1) Biomarker Activity (AID 2283046).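 Note: MCP-1 level quantified by ELISA 24 h after dosing.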 The following applies: primary human coronary artery smooth muscle cells; actives raise or lower the signal.

Experiment [8] can be described thus: BSK_CASM3C_Proliferation: Cell Proliferation Assessment in the BioMAP Diversity Plus: CASM3C Assay (AID 2283047).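 Note: sulforhodamine B total protein stain as relative cell number at 560 nm; sub-confluent cells exposed 48 h before staining; fitted both ways against DMSO so gain or loss of cell number.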 The following applies: primary human coronary artery smooth muscle cells.
Read-out in experiment [9]: Monokine induced gamma interferon (MIG), CXCL9 (gene 4283)
The experiment is described as follows: BSK_CASM3C_MIG: BioMAP Diversity Plus: CASM3C Assay for Monokine induced gamma interferon (MIG) Biomarker Activity (AID 2283048).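 Note: MIG protein level measured by ELISA.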 The following applies: primary human coronary artery smooth muscle cells; actives raise or lower the signal.

Read-out in experiment [10]: serum amyloid A (SAA), SAA1 (gene 6288)
The experiment is described as follows: BSK_CASM3C_SAA: BioMAP Diversity Plus: CASM3C Assay for serum amyloid A (SAA) Biomarker Activity (AID 2283049).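 Note: SAA protein level quantified by ELISA.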 As to conditions: primary human coronary artery smooth muscle cells; actives raise or lower the signal.

Several values for one entry are separate records, joined by “and”; a condition that tells them apart may be missing. Equal entries are not always repeated. A structure can be active in one record and inactive in another. Activity calls are given as the source filed them. Rule for the calls: active = hit-call score of the fitted dose curve at least 0.9, where 1 is the maximum; inactive = score below 0.9.

For `Nc1cc([N+](=O)[O-])cc(Cl)c1O`, the result in experiment [1], in experiment [2], in experiment [3], in experiment [4], in experiment [5] and in [6] was inactive. Moreover, the outcome in experiment [7], in experiment [8], in [9] and in experiment [10] was inactive.
`O=S(=O)(OCC(F)(F)F)C(F)(F)C(F)(F)C(F)(F)C(F)(F)F`: the result in experiment [1], in experiment [2], in experiment [3], in experiment [4], in experiment [5] and in experiment [6] was inactive. Also, the result in [7], in experiment [8], in experiment [9] and in experiment [10] was inactive. Further, the AC50 was 30 µM (active) in experiment [9] and 0.653 µM (active) in [10].
`NC(=O)C(F)(F)C(F)(F)C(F)(F)C(F)(F)C(F)(F)C(F)(F)C(F)(F)F`: the outcome in experiment [1], in experiment [2], in [3], in [4], in experiment [5] and in experiment [6] was inactive. Further, the result in [7], in [8], in experiment [9] and in [10] was inactive.
On to `O=C(O)C(F)(F)OC(F)(F)C(F)(F)OC(F)(F)C(F)(F)OC(F)(F)F`, for which the result in experiment [1], in [2], in [3], in experiment [4], in experiment [5] and in experiment [6] was inactive. Besides, the outcome in experiment [7], in [8], in experiment [9] and in experiment [10] was inactive.
Consider `CNS(=O)(=O)C(F)(F)C(F)(F)C(F)(F)C(F)(F)C(F)(F)C(F)(F)C(F)(F)C(F)(F)F`, for which the result in experiment [1], in [3], in experiment [4], in experiment [5], in [6] and in experiment [7] was inactive. In addition, the outcome in experiment [8], in [9] and in experiment [10] was inactive. Further, the AC50 in experiment [2] is 220 nM (active) and 654 nM (active); in experiment [8] it was 35.4 µM (active).
`C=CC(=O)OCCC(F)(F)C(F)(F)C(F)(F)C(F)(F)F`: the outcome in [1], in [2], in [3], in [4], in experiment [5] and in experiment [6] was inactive. The result in experiment [7], in experiment [8] and in experiment [10] was inactive. For the same compound, the AC50 in experiment [8] was 15 µM (active); in [9] it was 41.1 µM (active) and 30 µM (active).
Take `OC(O)C(F)(F)C(F)(F)F`: the result in experiment [1], in experiment [2], in experiment [3], in [4], in [5] and in experiment [6] was inactive. In addition, the outcome in [7], in experiment [8], in experiment [9] and in experiment [10] was inactive.
Consider `FC(F)(F)C(F)(F)C(F)(F)C(F)(F)C(F)(F)C(F)(F)C(F)(F)CCI`, for which the outcome in experiment [1], in experiment [2], in experiment [3], in experiment [4], in [5] and in experiment [6] was inactive. For the same compound, the outcome in [7], in [8], in [9] and in [10] was inactive.
For `NC(=O)C(F)(F)C(F)(F)C(F)(F)C(F)(F)C(N)=O`, the outcome in experiment [1], in experiment [2], in experiment [3], in [4], in [5] and in experiment [6] was inactive. Besides, the result in experiment [7], in [8], in experiment [9] and in [10] was inactive.
Regarding `CN(C(=O)C(F)(F)C(F)(F)C(F)(F)F)[Si](C)(C)C`, the result in experiment [1], in experiment [2], in experiment [3], in experiment [4], in [5] and in [6] was inactive. For the same compound, the outcome in experiment [7], in experiment [8], in experiment [9] and in experiment [10] was inactive.
As for `Brc1nc2ccccc2s1`, the outcome in [1], in [2], in [3], in experiment [4], in [5] and in experiment [6] was inactive. Moreover, the result in experiment [7], in experiment [8], in experiment [9] and in [10] was inactive.
`O=C1C=CC(=O)N1c1ccc(Cc2ccc(N3C(=O)C=CC3=O)cc2)cc1`: the AC50 in experiment [1] was 9.64 µM (active); in experiment [2], 3.46 µM (active); in [3], 11 µM (active); in experiment [4], 2.88 µM (active); in experiment [5], 5.07 µM (active); in experiment [6], 2.03 µM (active). Besides, the AC50 in experiment [7] is 4.19 µM (active); in experiment [8], 0.688 µM (active); in experiment [9], 5.42 µM (active); in [10], 3.21 µM (active).
`O=S(=O)(Cl)C(F)(F)C(F)(F)C(F)(F)C(F)(F)C(F)(F)C(F)(F)C(F)(F)C(F)(F)F`: the outcome in experiment [1], in [3], in experiment [4], in [5], in [6] and in [7] was inactive. In addition, the result in experiment [8], in experiment [9] and in experiment [10] was inactive. Besides, the AC50 in experiment [2] was 48.7 µM (active) and 48.8 µM (active).
Take `FC(F)(F)C(F)(F)C(F)(F)C(F)(F)C(F)(F)C(F)(F)CC[Si](Cl)(Cl)Cl`: the result in experiment [1], in experiment [2], in experiment [3], in experiment [4], in experiment [5] and in [6] was inactive. Besides, the result in experiment [7], in [8], in [9] and in [10] was inactive.
Turning to `FC(F)(F)C(F)(F)C(F)(F)CC1CO1` (centres undefined), the result in experiment [1], in experiment [2], in [3], in [4], in experiment [5] and in experiment [6] was inactive. Further, the outcome in experiment [7], in [8], in experiment [9] and in [10] was inactive.
Consider `NC(=O)C(F)(F)C(F)(F)C(F)(F)C(F)F`, for which the outcome in [1], in experiment [2], in [3], in experiment [4], in experiment [5] and in experiment [6] was inactive. The outcome in experiment [7], in experiment [8], in experiment [9] and in [10] was inactive.
Turning to `C=CC(=O)OCC(F)(F)C(F)(F)C(F)(F)C(F)(F)C(F)(F)C(F)(F)C(F)(F)C(F)F`, the result in experiment [1], in [2], in experiment [3], in experiment [4], in experiment [5] and in experiment [6] was inactive. For the same compound, the result in experiment [7], in experiment [8], in experiment [9] and in experiment [10] was inactive.

Usually AC50 stands for the concentration giving half of the maximal activity seen.
